aGal spleen mod: qHTS Assay for Inhibitors and Activators of Human alpha-Galactosidase From Spleen Homogenate; Alpha-galactosidase A (Homo sapiens), P06280; human spleen homogenate, 4MU-alpha-Gal fluorescence, 40 min; Potency, µM (titrated, usually from 80 µM), without a hit: at the top dose activity change, negative = inhibition, most hits filed as inhibitors; hit rate 0.008% among 240,000; AID 2107, 2009;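 further: potency means the concentration at half of the fitted maximal effect; 0% = enzyme with vehicle and -100% = no enzyme basal signal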
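Human spleen homogenate (1 ug) was the enzyme source, with 4-methylumbelliferyl-alpha-D-galactopyranoside (1 mM final) in pH 5.0 citrate buffer with 0.01% Tween-20. Compounds were titrated; after 40 min at 37C, NaOH/glycine stop, 4-MU fluorescence read; AC50 from Hill fits.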
ALDH1A1 block: qHTS Assay for Inhibitors of Aldehyde Dehydrogenase 1 (ALDH1A1) | hit rate 7.3% among 220,000 | Purified ALDH1A1, NADH fluorescence, propionaldehyde substrate | Aldehyde dehydrogenase 1A1 (Homo sapiens), P00352 | Potency, µM (series often up to 75.3 µM), for inactives: at the highest dose activity, negative = inhibition, most hits filed as inhibitors | AID 1030, 2008; active means well fitted inhibition curve with a large enough effect, not every such curve was filed as active; inconclusive means small, poorly fitted or top-dose-only effect, or another doubt; inactive means no such curve, though single readings can be large or run the other way;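 further: potency means the concentration at half of the fitted maximal effect; plate controls were no enzyme wells and a reference inhibitor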
ALOX12 inhib: qHTS Assay for Inhibitors of 12-hLO (12-human lipoxygenase). Polyunsaturated fatty acid lipoxygenase ALOX12 (Homo sapiens), P18054. purified 12-hLO, xylenol orange hydroperoxide absorbance. Potency, µM (top dose mostly 57.1 µM), inactives show top-dose activity change, negative = inhibition, actives largely listed as inhibitors. hit rate 0.12% among 150,000. AID 1452, 2008; further: potency means the concentration at half of the fitted maximal effect; nearly all actives have a fitted effect of over 55% in size
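Purified human 12hLO (150 nM final) was preincubated with compounds for 15 min at room temperature in 25 mM Hepes pH 7.0, 0.01% Triton X-100, then reacted with 40 uM arachidonic acid for 30 min. Hydroperoxide was detected with ferrous iron/xylenol orange.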
HPGD block: qHTS Assay for Inhibitors of HPGD (15-Hydroxyprostaglandin Dehydrogenase) | purified HPGD, NADH fluorescence kinetic, PGE2 substrate | Potency, µM, inactives show at the top dose activity change, negative = inhibition, actives largely listed as inhibitors | hit rate 4.3% among 150,000; active means well fitted inhibition curve with a large enough effect, not every such curve was filed as active; inconclusive means small, poorly fitted or top-dose-only effect, or another doubt; inactive means no such curve, though single readings can be large or run the other way; further: potency means the concentration at half of the fitted maximal effect
Target sequence (P15428 whole entry, looked up): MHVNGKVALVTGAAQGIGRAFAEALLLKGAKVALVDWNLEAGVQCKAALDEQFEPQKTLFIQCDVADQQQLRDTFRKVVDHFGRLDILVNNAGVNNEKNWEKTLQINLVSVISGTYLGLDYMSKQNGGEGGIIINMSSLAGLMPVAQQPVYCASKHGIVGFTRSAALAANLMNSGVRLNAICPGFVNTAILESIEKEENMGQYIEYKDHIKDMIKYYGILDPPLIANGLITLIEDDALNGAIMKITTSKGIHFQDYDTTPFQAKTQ
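20 nM HPGD preincubated 15 min at room temperature with compound in 50 mM Tris-HCl pH 8, 0.01% Tween 20. Started with 1 mM NAD+ and 30 uM prostaglandin E2; NADH fluorescence (360/450 nm) read 5 times over 30-s intervals, last minus first.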
GLA inh pH 4.5: qHTS Assay for Inhibitors of Human alpha-Galactosidase at pH 4.5; Alpha-galactosidase A (Homo sapiens), P06280; purified enzyme, 4-MU-alpha-Gal fluorescence, pH 4.5; activity change, negative = inhibition, % at 105 µM; 230,000 tested, under 10 active; AID 1467, 2008;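 further: 0% = full activity with enzyme and -100% = basal without enzyme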
PNC inhibitor: High Content Assay for Compounds that inhibit the Assembly of the Perinucleolar Compartment; PC3M PTB-GFP, PNC prevalence imaging, 16 h; hits give low values; activity change (PNC), negative = inhibition, % at 10 µM; hit rate 3.1% among 140,000; AID 2417, 2010;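 active means readout at or below -70, meaning at least 70% loss of cells showing the perinucleolar compartment, a nuclear body marking cancer cells; inconclusive means readout between -30 and a set limit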;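 further: plate controls were DMSO wells for no effect and camptothecin positive control wells for full effect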
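PC3M cells stably expressing PTB-GFP, 750–1000 cells/well, treated 16 h at 37 °C with compound (23 nl of library stock), in duplicate. After paraformaldehyde fixation and Hoechst stain, imaged at 20x; PNC prevalence scored by image analysis.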
The depositor's hits bear a star; ? = inconclusive; nt = no result given; [ ] = dose if it differs, or a comment. This is a sample that favours compounds with a hit; in the whole collection about 10% have one here. Unless noted, the call rests on the fitted dose curve; in most records, active means well fitted curve in the direction sought with a large enough effect; inconclusive means small, poorly fitted or top-dose-only effect, or another doubt; inactive means no such curve, though single readings can be large; an effect the other way counts as inactive or inconclusive. Unless noted, on the % scale 0 is the no-effect control and ±100 the full control effect.

SMILES | aGal spleen mod | ALDH1A1 block | ALOX12 inhib | HPGD block | GLA inh pH 4.5 | PNC inhibitor
Cc1ccc(C#N)cc1 | -9% | 32µM* | -3% | 3% | nt | nt
COc1ccc(-c2nc3n(c2C)CCC3)cc1 | -1% | nt | nt | nt | 0 | nt
CC(C)C1C(=O)NC(=S)N1S(=O)(=O)c1ccc(C(C)(C)C)cc1 (stereo not drawn) | -2% | 11µM* | 4% | -15% | 1 | 17
Cc1cc(C)nc(N(C#N)CN2C(=O)c3ccccc3C2=O)n1 | ? | 25µM* | -5% | ? | -10 | -4
O=c1c(-c2cccc(Cl)c2)nc2cncnc2n1Cc1ccccc1Cl | 5% | 2% | 0% | 1% | nt | nt
OC[C@@H]1O[C@@H](n2cnc3c(Nc4ccccc4)ncnc32)[C@@H](O)[C@H]1O | nt | nt | -4% | nt | nt | nt
COc1cccc(/C=N/Nc2ncnc3scc(-c4ccccc4)c23)c1O | 1% | 4% | -11% | 20µM* | -8 | -101*
COC(=O)c1ccc(C(NC(=O)OCc2ccccc2)/C(=C/[C@@H](C)C(=O)NCc2nc3ccccc3n2C)c2cccnc2)cc1 (stereo partly drawn) | -2% | 2% | 1% | -15% | -7 | nt
Cc1ccc(Cn2nnc3c(=O)[nH]c(C4CCN(S(=O)(=O)c5ccc(F)cc5)CC4)nc32)cc1 | 21% | 0% | -13% | -16% | -4 | 122
CC(=O)OC1C=C[C@]2(C)C(CC(OC(C)=O)[C@@]3(C)C4=CC(=O)OC(c5ccoc5)[C@]4(C)CCC23)C1(C)C (stereo partly drawn) | 10% | 2% | -2% | -7% | -5 | nt
COc1ccc(-c2nc3c(Br)c(N)c(Br)cc3o2)cc1 | 0% | 14µM* | -10% | ? | nt | -13
O=C1CC(Nc2ccc(N3CCOCC3)cc2)C(=O)N1CCc1ccccc1 (stereo not drawn) | 5% | 25µM* | ? | -10% | 0 | 5
COc1ccc(C(C)=O)cc1COC(=O)c1cnc(C)cn1 | -1% | -5% | -5% | -8% | 1 | 14
COc1ccc2[nH]cc(CCNS(=O)(=O)c3ccccc3)c2c1 | 6% | ? | nt | nt | -10 | nt
CCC(CC)C(=O)N(c1ccc(F)cc1)C1C=CS(=O)(=O)C1 (stereo not drawn) | 7% | 1% | 4% | 4% | 3 | 1
O=C(O)c1cccc(N/N=C/C2=C(Cl)c3cc(Cl)ccc3SC2)c1 | -14% | 20µM* | nt | nt | -6 | nt
CC(C)OC(=O)CSc1nnc(-c2cnccn2)n1-c1ccccc1 | -2% | 10% | -6% | -30% | 5 | 203
CCn1c(SCC(=O)N2CCCc3ccccc32)nnc1-c1ccco1 | 2% | 22µM* | 3% | -11% | 12 | -9
CCN(CC)c1ccc(C(NC(C)=O)NC(C)=O)cc1 | 2% | 14µM* | -1% | -15% | 6 | -4
CCn1cc(CNC(=O)c2cc(COc3ccc(F)cc3F)on2)cn1 | 6% | -5% | nt | nt | 3 | nt
Cc1ccc(S(=O)(=O)N(C)C)cc1NC(=O)Nc1ccccc1 | 1% | nt | nt | nt | 2 | nt
COC(=O)[C@@H]1C[C@@]2(O)[C@@H](O)[C@@H](O)[C@@H](O)C[C@H]2N1Cc1cc(F)ccc1F | -29% | ? | -11% | 0% | 5 | nt
COCCn1c(=O)c(-c2ccccc2)nc2cnc(N3CCN(C)CC3)nc21 | 18% | ? | nt | nt | nt | nt
COc1ccc(CNC(=O)c2cc(-c3ccco3)on2)cc1 | 4% | 3.5µM* | -1% | -14% | -8 | -3
CC1CCCC(C)N1c1nnc(N)s1 (stereo not drawn) | -1% | 18% | -6% | 28µM* | 7 | 51
COc1ccc(CN2CCOCCOCCN(Cc3ccc(OC)cc3)CCOCCOCC2)cc1 | -5% | nt | nt | nt | -4 | nt
CC(C)(C)NS(=O)(=O)c1ccc(CCC(=O)Nc2ccc3c(c2)OCO3)cc1 | 8% | 0.18µM* | 3% | -6% | 3 | -21
